# Assay results published in PMC7862700, “An all-to-all approach to the identification of sequence-specific readers for epigenetic DNA modifications on cytosine”.
# Columns and labels:
# Experiment in all cases: DAPPL (digital affinity profiling via proximity ligation, sequencing); 10 mM Tris-HCl pH 7.5, 50 mM NaCl, 1 mM DTT, 4% glycerol, room temperature, 30 min; GST-TFs on glutathione beads, 16-mer random dsDNA library, 0.1% formaldehyde crosslink after washing; high values mean tight binding
# FLI1 = biological target: T1, FLI1 (Homo sapiens, UniProt Q01543 1-452); details: protein: recombinant; tags: N-terminal GST; dsDNA, one strand shown
# T1 sequence: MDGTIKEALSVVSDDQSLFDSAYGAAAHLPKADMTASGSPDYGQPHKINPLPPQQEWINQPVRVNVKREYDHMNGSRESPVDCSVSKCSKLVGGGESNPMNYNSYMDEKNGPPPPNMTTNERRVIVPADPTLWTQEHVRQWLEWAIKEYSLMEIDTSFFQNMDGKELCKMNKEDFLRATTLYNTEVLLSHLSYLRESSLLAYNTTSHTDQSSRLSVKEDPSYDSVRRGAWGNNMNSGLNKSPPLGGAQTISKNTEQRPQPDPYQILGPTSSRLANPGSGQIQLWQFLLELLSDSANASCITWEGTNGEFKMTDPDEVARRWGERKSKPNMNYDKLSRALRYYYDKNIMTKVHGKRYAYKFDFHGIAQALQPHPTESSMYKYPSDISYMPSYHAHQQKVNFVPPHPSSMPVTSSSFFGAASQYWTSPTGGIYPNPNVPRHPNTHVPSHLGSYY
# In short: (§1)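 Sequencing on an Illumina NextSeq500 followed washing, crosslinking with 0.1% formaldehyde, proximity ligation (BsaI/T4 ligase, 1 h, 37 °C) and PCR amplification of pools that had been incubated for 30 min at room temperature with 200 nmole of a random double-stranded 16-mer DNA library in Tris/NaCl/DTT/glycerol buffer. Each pool held DNA-barcoded human transcription factors, expressed in yeast as GST fusions and captured on glutathione beads, plus a tag-only sample. Binding signal is a hexamer's read frequency for a factor divided by its frequency in the tag-only sample.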
# ELK1 = biological target: T2, ELK1 (Homo sapiens, UniProt P19419 1-428); details: protein: recombinant; tags: N-terminal GST; dsDNA, one strand shown
# T2 sequence: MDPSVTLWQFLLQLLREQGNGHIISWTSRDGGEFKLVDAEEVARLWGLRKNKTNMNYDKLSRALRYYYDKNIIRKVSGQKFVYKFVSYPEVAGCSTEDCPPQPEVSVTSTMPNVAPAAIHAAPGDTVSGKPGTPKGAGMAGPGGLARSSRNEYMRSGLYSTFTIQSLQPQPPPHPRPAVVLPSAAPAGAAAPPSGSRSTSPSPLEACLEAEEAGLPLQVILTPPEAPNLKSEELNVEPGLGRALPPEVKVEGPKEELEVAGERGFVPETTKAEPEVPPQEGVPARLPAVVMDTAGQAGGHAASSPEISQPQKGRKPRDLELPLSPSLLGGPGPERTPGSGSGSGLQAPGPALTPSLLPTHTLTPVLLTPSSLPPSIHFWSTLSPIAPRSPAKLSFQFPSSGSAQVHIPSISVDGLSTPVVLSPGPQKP
# In short: as §1
# GABPA = biological target: T3, GABPA (Homo sapiens, UniProt Q06546 1-454); details: protein: recombinant; tags: N-terminal GST; dsDNA, one strand shown
# T3 sequence: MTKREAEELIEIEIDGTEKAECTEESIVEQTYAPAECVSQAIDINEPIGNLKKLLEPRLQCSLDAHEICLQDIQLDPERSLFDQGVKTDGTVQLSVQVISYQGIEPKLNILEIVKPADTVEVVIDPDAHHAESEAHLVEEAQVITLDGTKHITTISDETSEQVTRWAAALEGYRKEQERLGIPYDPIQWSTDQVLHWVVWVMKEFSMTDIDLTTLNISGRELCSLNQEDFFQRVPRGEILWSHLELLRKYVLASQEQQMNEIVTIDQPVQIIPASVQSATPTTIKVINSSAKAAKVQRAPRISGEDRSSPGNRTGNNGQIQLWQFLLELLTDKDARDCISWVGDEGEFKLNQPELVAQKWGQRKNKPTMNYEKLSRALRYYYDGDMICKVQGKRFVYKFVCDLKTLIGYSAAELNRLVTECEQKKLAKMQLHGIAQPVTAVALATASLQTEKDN
# In short: as §1
# ERG = biological target: T4, ERG (Homo sapiens, UniProt P11308 1-479); details: protein: recombinant; tags: N-terminal GST; dsDNA, one strand shown
# T4 sequence: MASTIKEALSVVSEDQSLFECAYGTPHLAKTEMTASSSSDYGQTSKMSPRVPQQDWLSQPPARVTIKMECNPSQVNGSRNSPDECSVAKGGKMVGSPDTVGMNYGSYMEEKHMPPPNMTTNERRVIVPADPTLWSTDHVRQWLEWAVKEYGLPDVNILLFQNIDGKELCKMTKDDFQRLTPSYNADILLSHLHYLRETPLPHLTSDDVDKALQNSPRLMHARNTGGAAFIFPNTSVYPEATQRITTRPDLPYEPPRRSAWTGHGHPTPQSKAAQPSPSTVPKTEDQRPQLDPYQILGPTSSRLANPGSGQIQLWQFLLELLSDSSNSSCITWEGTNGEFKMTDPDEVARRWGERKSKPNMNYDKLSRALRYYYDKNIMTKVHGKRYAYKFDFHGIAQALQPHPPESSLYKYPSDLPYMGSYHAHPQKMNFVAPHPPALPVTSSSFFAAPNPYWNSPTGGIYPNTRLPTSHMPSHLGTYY
# In short: as §1
# ELF1 = ELF1 (Homo sapiens, UniProt P32519 1-619); details: protein: recombinant; tags: N-terminal GST; dsDNA, one strand shown
# In short: as §1
# EHF = biological target: T5, EHF (Homo sapiens, UniProt Q9NZC4 1-300); details: protein: recombinant; tags: N-terminal GST; dsDNA, one strand shown
# T5 sequence: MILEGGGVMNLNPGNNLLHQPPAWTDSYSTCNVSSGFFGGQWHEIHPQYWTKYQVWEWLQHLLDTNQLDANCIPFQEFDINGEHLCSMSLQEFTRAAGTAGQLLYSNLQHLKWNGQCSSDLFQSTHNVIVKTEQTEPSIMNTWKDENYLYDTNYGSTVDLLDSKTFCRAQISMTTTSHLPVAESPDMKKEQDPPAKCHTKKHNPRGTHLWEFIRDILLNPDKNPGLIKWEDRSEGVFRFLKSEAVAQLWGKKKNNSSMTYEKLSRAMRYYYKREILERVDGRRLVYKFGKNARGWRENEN
# In short: as §1
# SPI1 = SPI1 (Homo sapiens, UniProt P17947 1-270); details: protein: recombinant; tags: N-terminal GST; dsDNA, one strand shown
# In short: as §1
# SPIB = SPIB (Homo sapiens, UniProt Q01892 1-262); details: protein: recombinant; tags: N-terminal GST; dsDNA, one strand shown
# In short: as §1
# ELK3 = biological target: T6, ELK3 (Homo sapiens, UniProt P41970 1-407); details: protein: recombinant; tags: N-terminal GST; dsDNA, one strand shown
# T6 sequence: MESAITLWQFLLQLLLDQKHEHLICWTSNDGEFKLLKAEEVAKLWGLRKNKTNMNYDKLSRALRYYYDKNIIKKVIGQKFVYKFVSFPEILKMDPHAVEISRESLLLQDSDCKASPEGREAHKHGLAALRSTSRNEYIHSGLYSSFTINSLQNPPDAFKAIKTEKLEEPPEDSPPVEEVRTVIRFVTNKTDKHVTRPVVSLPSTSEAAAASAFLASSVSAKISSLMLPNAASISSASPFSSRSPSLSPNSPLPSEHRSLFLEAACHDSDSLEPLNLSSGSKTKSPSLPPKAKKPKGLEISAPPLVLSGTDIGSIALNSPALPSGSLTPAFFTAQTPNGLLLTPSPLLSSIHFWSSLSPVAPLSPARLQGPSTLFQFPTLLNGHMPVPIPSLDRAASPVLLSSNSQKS
# In short: as §1
# FEV = biological target: T7, FEV (Homo sapiens, UniProt Q99581 1-238); details: protein: recombinant; tags: N-terminal GST; dsDNA, one strand shown
# T7 sequence: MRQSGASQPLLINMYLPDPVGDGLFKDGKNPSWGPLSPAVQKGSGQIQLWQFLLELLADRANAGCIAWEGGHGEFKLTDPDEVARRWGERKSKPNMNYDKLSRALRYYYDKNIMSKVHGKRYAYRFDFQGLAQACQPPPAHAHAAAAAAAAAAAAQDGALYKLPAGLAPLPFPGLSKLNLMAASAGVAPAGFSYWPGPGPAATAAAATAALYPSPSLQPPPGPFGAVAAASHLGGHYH
# In short: as §1
# ETV5 = ETV5 (Homo sapiens, UniProt P41161 1-510); details: protein: recombinant; tags: N-terminal GST; dsDNA, one strand shown
# In short: as §1
# HSF1 = HSF1 (Homo sapiens, UniProt Q00613 1-529); details: protein: recombinant; tags: N-terminal GST; chain copies: 3; dsDNA, one strand shown
# In short: as §1
# SPIC = biological target: T8, SPIC (Homo sapiens, UniProt Q8N5J4 1-248); details: protein: recombinant; tags: N-terminal GST; dsDNA, one strand shown
# T8 sequence: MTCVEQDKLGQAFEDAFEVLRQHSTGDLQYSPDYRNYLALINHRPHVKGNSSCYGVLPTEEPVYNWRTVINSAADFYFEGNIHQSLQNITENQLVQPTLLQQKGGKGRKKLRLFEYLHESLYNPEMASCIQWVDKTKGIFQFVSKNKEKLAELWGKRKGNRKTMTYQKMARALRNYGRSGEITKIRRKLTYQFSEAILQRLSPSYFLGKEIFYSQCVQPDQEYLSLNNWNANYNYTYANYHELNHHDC
# In short: as §1
# ELF4 = ELF4 (Homo sapiens, UniProt Q99607 1-663); details: protein: recombinant; tags: N-terminal GST; dsDNA, one strand shown
# In short: as §1
# ELK4 = biological target: T9, ELK4 (Homo sapiens, UniProt P28324-2 1-405); details: protein: recombinant; tags: N-terminal GST; dsDNA, one strand shown
# T9 sequence: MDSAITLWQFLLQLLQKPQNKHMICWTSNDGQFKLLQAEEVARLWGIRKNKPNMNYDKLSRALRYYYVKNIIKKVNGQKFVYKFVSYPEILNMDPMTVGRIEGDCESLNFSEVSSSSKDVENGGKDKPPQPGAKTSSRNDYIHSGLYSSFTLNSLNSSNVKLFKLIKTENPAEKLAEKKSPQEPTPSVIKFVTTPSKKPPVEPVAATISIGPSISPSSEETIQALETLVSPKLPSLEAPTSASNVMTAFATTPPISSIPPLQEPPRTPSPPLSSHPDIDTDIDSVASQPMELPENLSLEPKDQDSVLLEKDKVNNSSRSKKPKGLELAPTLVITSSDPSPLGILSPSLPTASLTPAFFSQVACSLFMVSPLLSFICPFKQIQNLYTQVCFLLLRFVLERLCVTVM
# In short: as §1
# ETV2 = biological target: T10, ETV2 (Homo sapiens, UniProt O00321 1-342); details: protein: recombinant; tags: N-terminal GST; dsDNA, one strand shown
# T10 sequence: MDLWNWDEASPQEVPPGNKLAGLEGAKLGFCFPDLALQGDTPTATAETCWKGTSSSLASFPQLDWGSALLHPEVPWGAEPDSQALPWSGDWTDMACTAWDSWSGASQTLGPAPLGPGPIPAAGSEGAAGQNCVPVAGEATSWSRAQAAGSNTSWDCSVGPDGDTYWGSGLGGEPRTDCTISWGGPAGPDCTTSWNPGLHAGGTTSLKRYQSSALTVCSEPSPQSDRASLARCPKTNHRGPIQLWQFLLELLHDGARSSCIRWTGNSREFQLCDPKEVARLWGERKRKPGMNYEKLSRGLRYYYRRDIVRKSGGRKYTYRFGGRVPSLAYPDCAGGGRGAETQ
# In short: as §1
# ELF3 = biological target: T11, ELF3 (Homo sapiens, UniProt P78545 1-371); details: protein: recombinant; tags: N-terminal GST; dsDNA, one strand shown
# T11 sequence: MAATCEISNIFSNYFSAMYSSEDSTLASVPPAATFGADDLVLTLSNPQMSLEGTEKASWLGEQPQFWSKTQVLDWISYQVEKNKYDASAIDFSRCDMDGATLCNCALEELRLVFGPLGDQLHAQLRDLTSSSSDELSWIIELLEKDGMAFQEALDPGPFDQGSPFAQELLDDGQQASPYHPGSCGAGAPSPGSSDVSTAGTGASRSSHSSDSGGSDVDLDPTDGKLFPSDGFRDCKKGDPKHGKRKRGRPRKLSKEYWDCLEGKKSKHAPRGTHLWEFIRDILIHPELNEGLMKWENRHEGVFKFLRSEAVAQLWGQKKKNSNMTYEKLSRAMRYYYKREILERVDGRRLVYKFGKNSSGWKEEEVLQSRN
# In short: as §1
# CRX = CRX (Homo sapiens, UniProt O43186 1-299); details: protein: recombinant; tags: N-terminal GST; dsDNA, one strand shown
# In short: as §1
# ETV1 = ETV1 (Homo sapiens, UniProt P50549 1-477); details: protein: recombinant; tags: N-terminal GST; dsDNA, one strand shown
# In short: as §1
# Sequence of HSF1 (Q00613 whole entry): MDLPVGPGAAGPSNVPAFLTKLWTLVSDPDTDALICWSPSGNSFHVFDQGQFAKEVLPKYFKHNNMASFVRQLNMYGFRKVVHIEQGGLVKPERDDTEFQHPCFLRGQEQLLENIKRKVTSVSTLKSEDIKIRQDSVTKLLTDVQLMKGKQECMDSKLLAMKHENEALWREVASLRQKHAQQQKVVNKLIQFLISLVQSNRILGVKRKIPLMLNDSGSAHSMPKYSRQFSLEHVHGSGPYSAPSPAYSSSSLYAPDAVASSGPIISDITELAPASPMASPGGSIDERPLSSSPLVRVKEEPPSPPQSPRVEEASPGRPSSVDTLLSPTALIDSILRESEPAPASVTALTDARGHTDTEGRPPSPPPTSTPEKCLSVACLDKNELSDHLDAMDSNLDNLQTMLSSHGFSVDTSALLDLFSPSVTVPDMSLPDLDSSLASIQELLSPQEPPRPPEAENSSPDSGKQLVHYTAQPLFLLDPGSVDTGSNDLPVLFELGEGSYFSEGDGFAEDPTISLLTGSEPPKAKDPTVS
# Sequence of ELF1 (P32519 whole entry): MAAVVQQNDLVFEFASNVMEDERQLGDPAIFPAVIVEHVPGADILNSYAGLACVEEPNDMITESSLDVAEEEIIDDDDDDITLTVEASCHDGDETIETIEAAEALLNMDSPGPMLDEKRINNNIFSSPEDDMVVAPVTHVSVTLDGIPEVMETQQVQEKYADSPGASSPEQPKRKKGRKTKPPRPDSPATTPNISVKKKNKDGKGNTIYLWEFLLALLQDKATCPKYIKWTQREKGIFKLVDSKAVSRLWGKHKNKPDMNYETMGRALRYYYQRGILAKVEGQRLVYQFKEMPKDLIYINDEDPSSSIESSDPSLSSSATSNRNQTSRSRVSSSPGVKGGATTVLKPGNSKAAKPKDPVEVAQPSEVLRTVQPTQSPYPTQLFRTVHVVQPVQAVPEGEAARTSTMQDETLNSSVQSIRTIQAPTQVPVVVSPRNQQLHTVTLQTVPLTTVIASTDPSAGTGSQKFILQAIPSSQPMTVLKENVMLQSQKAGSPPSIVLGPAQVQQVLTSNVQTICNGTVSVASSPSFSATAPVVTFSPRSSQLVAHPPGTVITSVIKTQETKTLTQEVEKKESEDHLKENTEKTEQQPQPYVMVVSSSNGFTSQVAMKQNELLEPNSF
# Sequence of CRX (O43186 whole entry): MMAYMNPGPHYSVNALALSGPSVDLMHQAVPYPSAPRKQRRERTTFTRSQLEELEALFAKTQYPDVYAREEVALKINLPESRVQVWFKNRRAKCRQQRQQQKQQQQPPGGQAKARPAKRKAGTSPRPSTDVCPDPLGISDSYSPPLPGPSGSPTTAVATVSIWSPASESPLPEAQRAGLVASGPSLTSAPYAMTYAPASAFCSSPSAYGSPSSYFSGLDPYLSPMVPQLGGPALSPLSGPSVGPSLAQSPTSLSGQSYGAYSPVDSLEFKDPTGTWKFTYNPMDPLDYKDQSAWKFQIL
# Sequence of ELF4 (Q99607 whole entry): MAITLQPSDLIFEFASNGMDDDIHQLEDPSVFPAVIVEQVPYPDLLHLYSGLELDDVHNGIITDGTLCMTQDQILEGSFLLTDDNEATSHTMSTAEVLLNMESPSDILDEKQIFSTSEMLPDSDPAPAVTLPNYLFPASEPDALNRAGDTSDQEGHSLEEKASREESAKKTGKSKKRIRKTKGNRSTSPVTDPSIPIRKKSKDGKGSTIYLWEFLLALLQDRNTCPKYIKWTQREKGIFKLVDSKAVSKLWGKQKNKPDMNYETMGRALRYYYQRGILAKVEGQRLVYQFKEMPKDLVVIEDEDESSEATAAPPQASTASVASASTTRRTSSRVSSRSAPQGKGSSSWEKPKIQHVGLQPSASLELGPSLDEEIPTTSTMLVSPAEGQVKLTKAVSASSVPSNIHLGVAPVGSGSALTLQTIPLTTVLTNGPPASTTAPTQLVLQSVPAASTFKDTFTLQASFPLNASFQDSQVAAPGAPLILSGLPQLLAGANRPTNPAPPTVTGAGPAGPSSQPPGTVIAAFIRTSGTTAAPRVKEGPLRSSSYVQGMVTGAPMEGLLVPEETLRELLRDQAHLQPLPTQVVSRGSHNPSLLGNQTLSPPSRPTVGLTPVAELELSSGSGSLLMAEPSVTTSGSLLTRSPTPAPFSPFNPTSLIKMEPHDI
# Sequence of ETV1 (P50549 whole entry): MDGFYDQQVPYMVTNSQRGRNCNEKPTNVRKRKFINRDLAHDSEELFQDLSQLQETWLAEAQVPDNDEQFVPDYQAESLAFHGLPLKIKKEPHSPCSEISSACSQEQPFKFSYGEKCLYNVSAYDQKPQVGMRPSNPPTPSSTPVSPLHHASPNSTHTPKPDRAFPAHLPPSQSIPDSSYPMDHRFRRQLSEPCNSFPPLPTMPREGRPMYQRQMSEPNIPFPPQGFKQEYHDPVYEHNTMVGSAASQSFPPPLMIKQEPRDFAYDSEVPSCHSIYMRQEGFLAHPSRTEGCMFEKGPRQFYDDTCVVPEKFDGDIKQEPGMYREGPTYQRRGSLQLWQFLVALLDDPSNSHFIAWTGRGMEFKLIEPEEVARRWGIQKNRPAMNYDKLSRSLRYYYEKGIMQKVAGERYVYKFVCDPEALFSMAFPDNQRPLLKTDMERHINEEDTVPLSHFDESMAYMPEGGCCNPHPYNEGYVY
# Sequence of ETV5 (P41161 whole entry): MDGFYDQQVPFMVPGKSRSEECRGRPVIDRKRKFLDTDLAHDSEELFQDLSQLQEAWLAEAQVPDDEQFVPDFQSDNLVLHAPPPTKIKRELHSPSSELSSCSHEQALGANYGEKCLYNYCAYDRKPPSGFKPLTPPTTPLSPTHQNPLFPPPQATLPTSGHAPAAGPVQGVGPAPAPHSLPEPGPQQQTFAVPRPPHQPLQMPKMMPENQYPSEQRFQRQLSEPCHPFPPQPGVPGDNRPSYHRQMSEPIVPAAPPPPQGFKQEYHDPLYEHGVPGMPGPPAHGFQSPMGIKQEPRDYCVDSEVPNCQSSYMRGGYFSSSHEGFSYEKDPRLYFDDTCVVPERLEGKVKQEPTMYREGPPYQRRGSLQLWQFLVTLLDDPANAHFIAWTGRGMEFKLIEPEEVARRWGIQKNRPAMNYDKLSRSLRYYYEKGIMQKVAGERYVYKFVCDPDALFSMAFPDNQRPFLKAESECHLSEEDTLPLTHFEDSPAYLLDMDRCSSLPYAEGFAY
# Sequence of SPIB (Q01892 whole entry): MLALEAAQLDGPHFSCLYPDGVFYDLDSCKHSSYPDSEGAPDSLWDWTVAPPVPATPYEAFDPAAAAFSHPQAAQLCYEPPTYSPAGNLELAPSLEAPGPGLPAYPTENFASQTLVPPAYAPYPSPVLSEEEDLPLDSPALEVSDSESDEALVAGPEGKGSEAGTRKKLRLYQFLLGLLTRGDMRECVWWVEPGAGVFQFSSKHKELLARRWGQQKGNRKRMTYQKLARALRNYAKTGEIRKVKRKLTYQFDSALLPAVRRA
sequence,measurement,setting,value
AAATAT,binding signal,FLI1,"1.24 fold enrichment (6-mer frequency, TF over GST control)"
same,binding signal,ELK1,"1.34 fold enrichment (6-mer frequency, TF over GST control)"
same,binding signal,GABPA,"1.33 fold enrichment (6-mer frequency, TF over GST control)"
same,binding signal,ERG,"1.34 fold enrichment (6-mer frequency, TF over GST control)"
same,binding signal,ELF1,"1.37 fold enrichment (6-mer frequency, TF over GST control)"
same,binding signal,EHF,"1.31 fold enrichment (6-mer frequency, TF over GST control)"
same,binding signal,SPI1,"1.32 fold enrichment (6-mer frequency, TF over GST control)"
same,binding signal,SPIB,"1.47 fold enrichment (6-mer frequency, TF over GST control)"
same,binding signal,ELK3,"1.38 fold enrichment (6-mer frequency, TF over GST control)"
same,binding signal,FEV,"1.28 fold enrichment (6-mer frequency, TF over GST control)"
same,binding signal,ETV5,"1.36 fold enrichment (6-mer frequency, TF over GST control)"
same,binding signal,HSF1,"1.29 fold enrichment (6-mer frequency, TF over GST control)"
same,binding signal,SPIC,"1.43 fold enrichment (6-mer frequency, TF over GST control)"
same,binding signal,ELF4,"1.34 fold enrichment (6-mer frequency, TF over GST control)"
same,binding signal,ELK4,"1.24 fold enrichment (6-mer frequency, TF over GST control)"
same,binding signal,ETV2,"1.49 fold enrichment (6-mer frequency, TF over GST control)"
same,binding signal,ELF3,"1.54 fold enrichment (6-mer frequency, TF over GST control)"
same,binding signal,CRX,"1.39 fold enrichment (6-mer frequency, TF over GST control)"
same,binding signal,ETV1,"1.39 fold enrichment (6-mer frequency, TF over GST control)"
